Shown are actives, neighbours in structure and some others; about 2.4% of the full set was active somewhere.
TLR4-MyD88 BLA = inhibitors of TLR4-MyD88 association in cells, primary screen, cell-based, HeLa CL3-4, BLA complementation, FRET ratio; HeLa CL3-4 TLR4/MyD88 BLA complementation; AID 861, 2007; 0.18% of 200,000 active; inhibition, % at 8.4 µM; in the data active = inhibition above about 25%;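 also: 0% = vehicle and 100% = reference inhibitor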
TLR9-MyD88 block = inhibitors of TLR9-MyD88 association in cells, primary screen, cell-based, CHO, BLA complementation, fluorescence; Toll-like receptor 9 (Homo sapiens) + Myeloid differentiation primary response protein …; CCF4 FRET ratio; inhibition, % at 4.98 µM; 0.21% of 340,000 active;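 active = inhibition above the mean over all tested compounds plus 3 SD, cut at about 21% in these data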;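 also: 0% = DMSO only wells and 100% = clavulanate BLA inhibitor control wells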
HTR2A ag = mouse Htr2a agonists via beta-arrestin recruitment, primary screen, cell-based, luminescence | AID 624169, 2012 | 0.66% of 360,000 active | CHO-K1 mHTR2A beta-arrestin complementation; percent of 30 µM serotonin response | activation, % at 7.6 µM | 5-hydroxytryptamine receptor 2A (Mus musculus), P35363;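 active = activation above a run cutoff, the mean activation of all tested compounds plus 3 SD, cut at about 14% in these data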;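 also: 0% = plate median of compound wells and 100% = 30 µM serotonin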
TMEM16A inh = TMEM16A chloride channel inhibitors, primary screen, cell-based, HTS; 1.2% of 310,000 active; AID 588511, 2011; HEK293 TMEM16A/YFP iodide influx fluorescence, ionomycin; Anoctamin-1 (Mus musculus), Q8BHY3; normalized B-score (activity score, 25-100; higher = stronger inhibition) at 10 µM;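 active = ratio plate-corrected score three or more library SD toward inhibition, starting fluorescence score within five deviations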;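 also: score derived from kinetic fluorescence span divided by baseline fluorescence per well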
ANO1 activ = TMEM16A chloride channel activators or potentiators, primary screen, cell-based, HTS. Anoctamin-1 (Mus musculus), Q8BHY3. AID 623877, 2012. HEK293 TMEM16A/YFP-H148Q/I152L, iodide quench fluorescence; active compounds read low. B-score at 10 µM. 0.3% of 340,000 active;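 active = fluorescence-ratio B-score plate-corrected deviation score at least 3 library SD below zero, with starting fluorescence score within 5 deviations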;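 also: channel opened by trigger with iodide after compound preincubation; score built on the fluorescence ratio of max minus min over baseline; more negative score means more quench and so TMEM16A activation or potentiation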
NOD2 RIPK2 PPI = NOD2-RIPK2 binding disruptors in cells, primary screen, fluorescence, CHO cells, BLA complementation. AID 624267, 2012. Receptor-interacting serine/threonine-protein kinase 2 (Homo sapiens), O43353. CCF4 ratio. 0.38% of 360,000 active. inhibition, % at 4.98 µM; in the data active = inhibition above about 21%;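 also: 0% = vehicle only and 100% = reference blocker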
Target sequence (O43353 whole entry, looked up): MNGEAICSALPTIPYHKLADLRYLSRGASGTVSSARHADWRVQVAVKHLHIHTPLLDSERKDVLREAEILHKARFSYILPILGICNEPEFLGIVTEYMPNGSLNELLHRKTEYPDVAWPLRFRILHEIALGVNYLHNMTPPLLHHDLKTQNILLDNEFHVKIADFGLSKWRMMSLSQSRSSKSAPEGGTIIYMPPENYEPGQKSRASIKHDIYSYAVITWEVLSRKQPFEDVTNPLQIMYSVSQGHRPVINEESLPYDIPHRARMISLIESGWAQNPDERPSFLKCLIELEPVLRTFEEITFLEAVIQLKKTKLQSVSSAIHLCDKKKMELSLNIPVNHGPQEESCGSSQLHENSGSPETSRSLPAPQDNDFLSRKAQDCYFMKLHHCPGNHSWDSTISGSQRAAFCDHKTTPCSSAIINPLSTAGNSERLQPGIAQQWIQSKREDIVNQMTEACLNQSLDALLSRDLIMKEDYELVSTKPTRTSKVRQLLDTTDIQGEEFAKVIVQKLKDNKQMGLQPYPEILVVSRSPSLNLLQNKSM
TLR4 MyD88 cnf = TLR4-MyD88 association inhibitors, retest, confirmation, cell-based, HeLa CL3-4, BLA complementation, FRET ratio | CCF4 FRET ratio | shares compounds with TLR4-MyD88 BLA | 50% of 350 active | AID 941, 2007 | inhibition, % at 8.4 µM;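 active = mean inhibition across three repeat runs above about 25% carried over from the earlier screen, limit read from the data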;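 also: plate controls were DMSO only for no effect and clavulanic acid blocking BLA at full dose for full effect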
BLA inhibitor ct = beta-lactamase inhibition flagged in TLR4-MyD88 counter-screen; shares compounds with TLR4-MyD88 BLA; HeLa BLA reporter, CCF4 FRET ratio; inhibition, % at 8.4 µM; 63% of 350 active;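 active = mean inhibition over three repeats above about 26% taken from the earlier screen, limit read from the data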;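 also: HeLa cells stably expressing beta-lactamase reporter as counterscreen for TLR4-MyD88 inhibitors; 0% = DMSO and 100% = clavulanic acid full inhibition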
* = called active by the depositor; i = inactive; · = no result shown.

SMILES	TLR4-MyD88 BLA	TLR9-MyD88 block	HTR2A ag	TMEM16A inh	ANO1 activ	NOD2 RIPK2 PPI	TLR4 MyD88 cnf	BLA inhibitor ct
NS(=O)(=O)c1ccc(NC(=O)CSc2nnc(C3CC3)n2C2CC2)cc1	·	3	-6	·	i	3	·	·
CCCC(=O)c1ccc(N2CCN(C(=O)c3ccc(Br)cc3)CC2)c(F)c1	3	-4	6	i	i	-3	·	·
CCc1cc(-c2[nH]ncc2-c2nc3ccccc3n2C)c(O)cc1O	·	-8	-3	i	i	-3	·	·
CCOC(=O)c1cnc2nc[nH]n2c1=O	-12	2	0	i	i	-3	·	·
O=C1CNC(=O)/C1=C\N1CCCCC1	29*	-4	2	i	i	-8	-1	3
Cn1c(Cl)cnc1C1CC(=O)c2cc(Cl)ccc2O1 (configuration not stated)	27*	3	-5	i	i	5	-7	-17
COc1ccc(CCNS(=O)(=O)c2ccc(-n3cnnn3)c(OC)c2)cc1OC	·	-4	-2	i	-31*	2	·	·
Cc1ccc(N2CCN(C(=O)CNS(=O)(=O)c3ccc(Br)s3)CC2C)cc1 (configuration not stated)	-1	2	2	100*	i	-5	·	·
O=C(c1cc2ccccc2o1)N1CCN(Cc2ccc3c(c2)OCO3)CC1	·	9	-7	i	i	-1	·	·
CCN1CCN(c2cc(C)c3cc(NC(=S)N4CCN(c5ccccc5)CC4)ccc3n2)CC1	26*	12	-8	i	i	9	25*	37*
COc1ccccc1NS(=O)(=O)c1cc(-c2cc(C)no2)ccc1OC	·	0	-5	100*	i	8	·	·
O=C(C1=C[C@@H](c2ccccc2)C[C@@H](OCCCCO)O1)N1CCOCC1	-2	-9	-1	100*	i	-7	·	·
O=C(Nc1cccc(S(=O)(=O)N2CCOCC2)c1)c1ccc2c(=O)n3c(nc2c1)CCCCC3	2	-2	0	i	i	12	·	·
COc1ccccc1CNC(=O)C[C@@H]1CC[C@H]2[C@@H](COC[C@H](O)CN2Cc2ccccc2)O1	·	·	1	·	·	-6	·	·
Cc1cc(Cl)ccc1C(O)c1ncc(-c2ccccc2C(F)(F)F)[nH]1 (configuration not stated)	·	·	-1	·	·	7	·	·
COc1cc(OC)c(C#N)c(S(=O)(=O)Cc2ccccc2)c1	-7	8	3	i	i	-2	·	·
Cc1ccc(Cl)cc1N1CCN(C(=O)CSc2nnc3n2C(C)(C)Cc2ccccc2-3)CC1	-10	-3	6	100*	i	2	·	·
NC(=O)CSc1nc2scc(-c3ccco3)c2c(=O)n1-c1ccccc1	-6	-27	5	i	i	3	·	·
CC(C)OC(=O)/C(C#N)=C/c1ccc(-c2ccc(SC(F)F)cc2)o1	26*	0	0	i	i	0	4	21
CCSc1ncc(/C=N/Nc2ccc([N+](=O)[O-])cc2)n1C	44*	8	-6	i	i	14	33*	55*
O=C(Nc1nccs1)c1cccc(N2C(=O)c3cccc4c([N+](=O)[O-])ccc(c34)C2=O)c1	28*	0	3	i	i	-4	21	32*
